Records with an inconclusive call do not appear. A call without a number means that no potency is given here. The source made the active and inactive calls. Calls follow the shape of the dose curve; as a rule, active = well fitted inhibition curve with a large enough effect in the repeat runs; inconclusive = weak or mixed curves; inactive = flat fitted curve, though single readings scatter.

In PubChem BioAssay (Tox21) one finds Potency and activity change, negative = inhibition data, which are given here for 40 compounds.
Potency is read from the fitted curve at half-maximal effect.

Voltage-gated inwardly rectifying potassium channel KCNH2 (Homo sapiens), sequence (Q12809 whole entry, looked up): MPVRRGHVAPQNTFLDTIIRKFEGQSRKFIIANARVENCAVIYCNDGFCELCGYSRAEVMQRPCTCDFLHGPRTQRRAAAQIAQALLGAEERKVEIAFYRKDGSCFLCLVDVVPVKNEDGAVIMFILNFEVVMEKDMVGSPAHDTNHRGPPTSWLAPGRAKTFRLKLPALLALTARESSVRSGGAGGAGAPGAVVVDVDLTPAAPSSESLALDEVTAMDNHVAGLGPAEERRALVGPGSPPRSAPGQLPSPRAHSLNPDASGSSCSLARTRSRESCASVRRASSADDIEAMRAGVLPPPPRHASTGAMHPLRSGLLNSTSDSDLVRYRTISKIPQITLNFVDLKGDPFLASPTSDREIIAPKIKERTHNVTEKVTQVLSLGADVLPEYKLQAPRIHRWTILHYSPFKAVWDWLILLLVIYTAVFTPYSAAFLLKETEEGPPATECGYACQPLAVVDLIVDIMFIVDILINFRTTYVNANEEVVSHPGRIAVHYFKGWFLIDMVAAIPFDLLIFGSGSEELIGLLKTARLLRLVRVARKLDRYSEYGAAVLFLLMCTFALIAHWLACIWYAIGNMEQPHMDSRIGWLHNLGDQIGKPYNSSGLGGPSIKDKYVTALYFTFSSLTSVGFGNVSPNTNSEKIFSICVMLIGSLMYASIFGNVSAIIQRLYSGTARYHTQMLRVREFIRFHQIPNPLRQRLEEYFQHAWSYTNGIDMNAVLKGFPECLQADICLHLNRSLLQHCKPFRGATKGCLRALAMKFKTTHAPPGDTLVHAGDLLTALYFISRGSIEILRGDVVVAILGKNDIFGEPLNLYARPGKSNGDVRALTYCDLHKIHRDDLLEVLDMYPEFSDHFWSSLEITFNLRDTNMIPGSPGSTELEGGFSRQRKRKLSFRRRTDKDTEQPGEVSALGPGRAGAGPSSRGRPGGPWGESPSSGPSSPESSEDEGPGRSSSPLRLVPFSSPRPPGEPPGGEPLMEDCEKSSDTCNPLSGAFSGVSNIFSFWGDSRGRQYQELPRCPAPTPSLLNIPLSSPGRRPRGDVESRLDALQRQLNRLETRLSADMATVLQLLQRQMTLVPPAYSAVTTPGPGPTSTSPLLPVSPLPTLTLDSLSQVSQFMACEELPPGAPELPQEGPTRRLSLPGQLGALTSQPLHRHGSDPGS

The experiment addresses Voltage-gated inwardly rectifying potassium channel KCNH2 (Homo sapiens) (UniProt Q12809). The experiment can be described thus: Human Ether-a-go-go-Related Gene (hERG) channel small molecule antagonists: fluorescence cell-based qHTS assay (AID 1671200). Also: nearly all actives have a fitted effect of over 50% in size. Conditions: hERG-U2OS cells, FluxOR thallium flux fluorescence; series mostly up to 76.8 µM. An excerpt:
National Center for Advancing Translational Sciences [NCATS]
U.S. Environmental Protection Agency [EPA]
National Institutes of Environmental Health Sciences [NIEHS]
National Toxicology Program [NTP]
U.S. Food and Drug Administration [FDA]
Mutations in the hERG channel cause Long QT (LQT) syndrome. LQT syndrome is a cardiac disorder which can cause ventricle arrhythmia and sudden death. Additionally, compounds which block the hERG channel can cause acquired LQT syndrome. Several FDA approved drugs have been removed from the market due to their hERG blocking activity. A cell-based hERG channel inhibition assay can be used to screen chemical compounds that inhibit hERG channel. This assay measures hERG channel activity using thallium ions as surrogate ions to measure potassium into the cells.
Tox21 Assay Protocol Summary:
hERG-U2OS cells were resuspended in culture medium and dispensed into 1536-well, black wall/clear-bottom plates at 1000cells/well/3uL using a Multidrop Combi dispenser (Thermo Fisher, Waltham, MA). After plates were incubated at 37 C overnight, 3 uL of Loading Buffer provided by FluxOR II Potassium Ion Channel Assay kit (Thermo, Carlsbad, CA) was added to each well. The assay plates were then incubated at room temperature in the dark for 1h. […] After the assay plates were incubated at room temperature for 10 min, 1 uL of Stimulus Buffer provided by FluxOR II Potassium Ion Channel Assay kit was added into each well and fluorescence intensity (480nm excitation/540nm emission) was continuously measured for 2 min at 1 second intervals using a Functional Drug Screening System (FDSS) 7000EX kinetic plate reader (Hamamatsu, Japan).
(hERG is a cardiac potassium channel; its block is linked to QT prolongation.)
Turning to `CC(C)(C)NC(=O)[C@@H]1C[C@@H]2CCCC[C@@H]2CN1C[C@@H](O)[C@H](Cc1ccccc1)NC(=O)[C@H](CC(N)=O)NC(=O)c1ccc2ccccc2n1`, the Potency was 22.2 µM (active).
Still for that read-out and setting: under `Cc1c(C)c2c(c(C)c1O)CCC(C)(COc1ccc(CC3SC(=O)NC3=O)cc1)O2` (stereo not given) stands “inactive”.
On to `O=C1C=CC(=O)N1c1ccc(Cc2ccc(N3C(=O)C=CC3=O)cc2)cc1`, for which the Potency is 34.7 µM (active).
Consider `Nc1c2ccccc2nc2ccccc12`, for which the Potency entry was “inactive”.
Regarding `CCCCN1C(=O)[C@@H]([C@H](O)C2CCCCC2)NC(=O)C12CCN(Cc1ccc(Oc3ccc(C(=O)O)cc3)cc1)CC2`, the Potency is 19.5 µM (active).
With `NNc1nc(-c2ccccc2)cs1`, the Potency entry is “inactive”.
On the same count and under the same terms, under `CN1CCN(CCC(=O)N2c3ccccc3Sc3ccc(C(F)(F)F)cc32)CC1` stands 4.77 µM (active); under `NC(=O)N1C(=O)C(C(=O)c2cc(Cl)cs2)c2cc(F)c(Cl)cc21` (stereo not given), “inactive”.
Still for that read-out and setting: as for `NNc1nc(-c2ccc(N)cc2)cs1`, the entry is “inactive”; as for `Cc1cc(O)c(Cl)c(C)c1Cl`, “inactive”.
Same read-out and setting: under `CCCCCOC(=O)CCCC` stands “inactive”; under `S=c1[nH]c2ccccc2s1`, “inactive”.
For `O=C(O)c1c(Cl)cccc1Cl`, the Potency result is “inactive”.
On the same count and under the same terms, as for `N=C1C=CC(=C(c2ccc(N)cc2)c2ccc(N)cc2)C=C1`, the entry is “inactive”; as for `[Cl][Au]([Cl])[Cl]`, “inactive”.
Still for that read-out and setting: as for `Nc1ccccc1O`, the entry is “inactive”; as for `CCCCCOc1ccccc1/C(=C\SC)n1ccnc1`, 15.1 µM (active); as for `CCN(C(=O)c1cc(C)cc(OC[C@H](C)Nc2ccncc2)c1)C(C)C`, 17.2 µM (active).
On the same count and under the same terms, as for `C=C(C)C(=O)OCC[N+](C)(C)C`, the entry is “inactive”; as for `Nc1ccc(N)c2ccccc12`, “inactive”.
On to `CC(=O)SC[C@@H](Cc1ccccc1)C(=O)NCC(=O)OCc1ccccc1`, for which the Potency entry was “inactive”.
With `CC(C)C(C)(C)C(C)(C)C(C)(C)S`, the Potency result was “inactive”.
On the same count and under the same terms, as for `COc1ccc(C(=O)/C(Br)=C\C(=O)O)cc1`, the entry is “inactive”; as for `Cc1onc(-c2c(Cl)cccc2Cl)c1C(=O)N[C@@H]1C(=O)N2[C@@H]1SC(C)(C)[C@@H]2C(=O)O`, “inactive”.
On to `Cc1ccc2oc(CN(Cc3ccccc3)C(=O)Nc3c(F)cc(F)cc3F)c(-c3ccc(Cl)cc3)c2c1`, for which the Potency entry was “inactive”.
On the same count and under the same terms, under `CC[C@H](c1ccc(O)cc1)[C@@H](CC)c1ccc(O)cc1` stands “inactive”.
Same read-out and setting: under `CCCCCCCCCCCC(=O)NCCCN(C)C` stands 13.8 µM (active); under `Oc1ccc(C2(c3ccc(O)cc3)CC3CC2C2CCCC32)cc1` (stereo not given), “inactive”.
On the same count and under the same terms, as for `CCCCC(CC)COP(=O)(O)OCC(CC)CCCC` (stereo not given), the entry is “inactive”.
Take `O=C(Nc1ccc(Oc2ccc(Cl)cc2)c(Cl)c1)c1cc(I)cc(I)c1O`: the Potency result is “inactive”.
On the same count and under the same terms, under `C[n+]1ccn(Cc2ccccc2)c1` stands “inactive”.
Same read-out and setting: as for `CCOc1nc2cccc(C(=O)OC(C)OC(=O)OC3CCCCC3)c2n1Cc1ccc(-c2ccccc2-c2nn[nH]n2)cc1` (stereo not given), the entry is “inactive”; as for `CCOC(=O)c1nc(C(Cl)(Cl)Cl)n(-c2ccc(Cl)cc2Cl)n1`, 49 µM (active); as for `COc1cccc2c1C(=O)c1c(O)c3c(c(O)c1C2=O)C[C@@](O)(C(=O)CO)C[C@@H]3O[C@H]1C[C@H](N)[C@H](O[C@@H]2CCCCO2)[C@H](C)O1`, “inactive”.
On the same count and under the same terms, as for `Cc1cccc(S(=O)(=O)O)c1C`, the entry is “inactive”.
Consider `O=C(OCC(COC(=O)c1ccccc1)(COC(=O)c1ccccc1)COC(=O)c1ccccc1)c1ccccc1`, for which the Potency entry is “inactive”.
`[O-][n+]1ccccc1SSc1cccc[n+]1[O-]`: the activity change, negative = inhibition is 14% [at 15.8 µM] (inactive).
With `Cc1c(C)c2c(c(C)c1OC(=O)CCC(=O)O)CC[C@@](C)(CCC[C@H](C)CCC[C@H](C)CCCC(C)C)O2`, the Potency entry is “inactive”.
Still for that read-out and setting: under `CC(C)=CCOc1ccc(/C=C/C(=O)c2ccc(OCC=C(C)C)cc2OCC(=O)O)cc1` stands “inactive”; under `CCc1cc(SCc2sc(-c3ccc(C(F)(F)F)cc3)nc2CN2CCN(c3ccc(OC)cc3)CC2)ccc1OCC(=O)O`, 4.36 µM (active).
